Screening data: PubChem BioAssay, National Center for Advancing Translational Sciences (NCATS)
This excerpt belongs to a sample that is enriched for hits.
RGS4 inh: inhibitors of human regulator of G protein signaling 4; P49798; Transcreener GDP fluorescence polarization, RGS4-accelerated GTP hydrolysis; Potency, µM (series often up to 114 µM), inactives show top-dose activity change, negative = inhibition, hits mostly inhibitors; 0.039% of 390,000 active; AID 504845; further: potency means the concentration at half of the fitted maximal effect; on the % scale 0 is the no-effect control and ±100 the full control effect; nearly all actives have a fitted effect of over 75% in size
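MLSMR compounds (23 nl, pin-transferred) preincubated 10 min at room temperature with a 500nM (2x) first reagent, then RGS4 at 900nM (2x) plus Transcreener GDP mix added; fluorescence polarization (620/688 nm) read before and after 90 min at 30 °C.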
ClpP mod: qHTS Assay for Activators of ClpP; purified B. subtilis ClpP, FRET peptide cleavage, 20 min; Potency, µM (highest dose often 57.5 µM), for the others: at the top dose activity change, negative = active; 1.9% of 340,000 active; AID 651965, 2013; active means well fitted falling curve with a large enough effect; inconclusive means small, poorly fitted or top-dose-only effect; inactive means no such curve, though single readings can be large or run the other way; further: potency means the concentration at half of the fitted maximal effect; the source files actives as falling curves though it sought activators and does not explain the sign; nearly all actives have a fitted effect of over 65% in size
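FRET quenching reversal measured ClpP activation: 10 microg/mL B. subtilis ClpP at pH 8 with the FRET-FV decapeptide, read at 430 nm after 320 nm excitation. The 20-min minus 0-min signal was scaled between DMSO/no-enzyme wells and ADEP (5.8 microM final).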
S-ASM inh: blocks human secretory acid sphingomyelinase. P17405. placental ASM, HMU-PC fluorogenic substrate, 60 min. Potency, µM (top dose mostly 57.5 µM), for the others: at the top dose activity change, negative = inhibition, most hits filed as inhibitors. 0.006% of 340,000 active. AID 504937; further: potency means the concentration at half of the fitted maximal effect
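HMU-PC0 cleavage (9 uM final) by human placental ASM, 60 min at 37 °C following 10 min compound exposure at RT; stopped at pH 10, fluorescence Ex 386/Em 447 nm.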
LDHA block: inhibitors of human lactate dehydrogenase A | P00338 | purified LDHA, NADH/diaphorase-resazurin fluorescence; active compounds read low | activity change, % (values are at about 110 or 230 µM) | 0.15% of 480,000 active; in the data active means activity change below about -30%; inconclusive means mostly about -25% to -30%;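 further: plate controls were DMSO wells for no effect and wells without enzyme for full effect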
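Human LDH5 at 2 nM final in Tris HCl pH 7.4 with 0.06 mM NADH and 0.2 mM pyruvate, reacted 5 minutes at room temperature. Remaining NADH coupled via diaphorase/resazurin; resorufin fluorescence read at 0 and 20 minutes, normalized to enzyme-free and DMSO wells.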
Mito fusion act: inhibitors of mitochondrial division or activators of mitochondrial fusion; Potency, µM (doses to about 46.1 µM), for the others: at the highest dose growth rescue (activation), most hits filed as activators; AID 485298; S. cerevisiae fusion-defective mutant growth rescue, CellTiterGlo 48 h; 0.23% of 320,000 active; further: potency means the concentration at half of the fitted maximal effect; % of control where 0% means no effect; nearly all actives have a fitted effect of over 45% in size
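Luminescent cell viability in 1536-well qHTS format served as the measure of rescued growth in ts fusion-mutant S. cerevisiae cultured on non-fermentable YPEG for 48 hours at 37C.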
IDH1 R132H inh: inhibitors of human mutant IDH1 R132H. O75874. IDH1-R132H enzyme, NADPH consumption, diaphorase/resazurin fluorescence. Potency, µM (top dose mostly 76.6 µM), for the others: at the highest dose activity change, negative = inhibition, most hits filed as inhibitors. 0.093% of 390,000 active; further: potency means the concentration at half of the fitted maximal effect; on the % scale 0 is the no-effect control and ±100 the full control effect; nearly all actives have a fitted effect of over 65% in size
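IDH1-R132H (0.5 ug/mL dispensed) in pH 7.5 Tris buffer was preincubated 30 min with compound, then given a substrate mix of 0.016 mM NADPH and 2 mM alpha-KG for 80 min at room temperature; remaining NADPH was read by diaphorase/resazurin fluorescence.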
IDH1 autofl: autofluorescence interference, mutant IDH1 hit counter-screen; shares compounds with IDH1 R132H inh; 750 tested, under 10 active; inhibition of signal, % at 51.2 µM; Resorufin detection reagent fluorescence interference, cell-free;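 further: 0% = wells with normal resorufin and full inhibition = wells lacking resorufin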
WT IDH1 inh: wild-type IDH1 (human) inhibition counterscreen; shares compounds with IDH1 R132H inh; WT IDH1 enzyme, NADPH diaphorase/resazurin fluorescence; Potency, µM (highest dose often 115 µM), for inactives: at the top dose activity change, negative = inhibition, actives largely listed as inhibitors; 9% of 750 active; AID 623995;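 further: potency means the concentration at half of the fitted maximal effect; 0% = full WT IDH1 enzyme control and full inhibition = no enzyme wells; nearly all actives have a fitted effect of over 55% in size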
mIDH1 confirm: mutant IDH1 (human) inhibition, confirmed; shares compounds with IDH1 R132H inh; IDH1 R132H enzyme, NADPH diaphorase/resazurin fluorescence; Potency, µM (series often up to 76.6 µM), for the others: at the top dose activity change, negative = inhibition, usual class: inhibitors; 83% of 750 active; further: potency means the concentration at half of the fitted maximal effect; nearly all actives have a fitted effect of over 50% in size
* = called active by the depositor; i = inactive; ? = inconclusive; · = no result shown. Unless noted, the call rests on the fitted dose curve; in most records, active means well fitted curve in the direction sought with a large enough effect; inconclusive means small, poorly fitted or top-dose-only effect, or another doubt; inactive means no such curve, though single readings can be large; an effect the other way counts as inactive or inconclusive.

SMILES | RGS4 inh | ClpP mod | S-ASM inh | LDHA block | Mito fusion act | IDH1 R132H inh | IDH1 autofl | WT IDH1 inh | mIDH1 confirm
Cc1ccc(OCc2ccc(C(=O)Nc3cccc(C)c3)cc2)cc1 | · | · | · | -2 | · | · | · | · | ·
S=C(Nc1cccc2ccccc12)Nc1cccc2ccccc12 | ? | · | 1% | 28 | · | 5% | · | · | ·
O=C(Nn1c(C2CCCCC2)nc2ccccc2c1=O)c1ccc([N+](=O)[O-])cc1 | -1% | · | -4% | -1 | 4% | ? | 6 | 1% | -30%
Cc1cc(NC(=O)CCC(=O)N(c2ccccc2)C(C(=O)NC2CCCCC2)c2cccs2)no1 (stereo not drawn) | -18% | 2% | 1% | -4 | -2% | ? | 0 | -5% | 16µM*
Cc1nnsc1NC(=O)OCc1ccc(C(C)(C)C)cc1 | -15% | 1% | 0% | -2 | -13% | ? | 3 | 2% | -3%
Cc1ccc(S(=O)(=O)/C=C\C#N)cc1 | i | · | · | · | · | · | · | · | ·
O=C(CCc1ncc(-c2ccc(F)cc2)o1)N1CCN(S(=O)(=O)c2cccc(Cl)c2)CC1 | · | · | · | 0 | · | · | · | · | ·
Cn1c(=O)c2nc(SCC(=O)Nc3ccc(F)c(F)c3)n(C)c2n(C)c1=O | · | · | · | 0 | · | · | · | · | ·
CC(=O)Oc1ccc(C(=O)[C@H]2[C@H]3C(=O)N(c4ccc(C)cc4C)C(=O)[C@H]3[C@@H]3C=CC=NN32)cc1 | -19% | · | 0% | -6 | -6% | 41µM* | 4 | -11% | 28µM*
Cn1ncc2c(Nc3cccc(Cl)c3)nc(Nc3cccc(Cl)c3)nc21 | 5% | · | ? | -2 | ? | ? | -19 | ? | 5.6µM*
CCn1c(SC(C(=O)N2CCCC2)c2ccccc2)nnc1-c1ccccc1OC (stereo not drawn) | · | · | · | -14 | · | · | · | · | ·
Nc1nccnc1C(=O)Nc1ccc(SCc2cccnc2)cc1 | · | · | · | 1 | · | · | · | · | ·
CC(C)(C)OC(=O)N1CCC(c2cc(=O)n3[nH]cc(C(=O)Nc4ccc(F)c(Cl)c4)c3n2)CC1 | -2% | ? | 14% | -3 | 0% | ? | -8 | ? | 10µM*
COc1ccc(C2=NN(CCC(=O)NCc3ccc4c(c3)OCO4)C(=O)CC2)cc1 | 13% | -3% | 3% | -3 | 0% | 4% | · | · | ·
O=C(O)c1ccccc1NS(=O)(=O)c1ccc(N/N=C/c2cccc(O)c2O)c([N+](=O)[O-])c1 | ? | -7% | ? | 22 | · | 41µM* | 8 | ? | 14µM*
Cn1c(=O)[nH]c(=O)c2c1nc(SCC(=O)c1ccccc1)n2Cc1ccccc1 | · | · | · | 6 | · | · | · | · | ·
COc1ccc(C(=O)/C=C/c2ccc(Br)cc2)cc1 | · | · | · | 2 | · | · | · | · | ·
Cc1ccc(C(C(=O)NC2CCCCC2)N(Cc2ccccc2)C(=O)Cc2c[nH]c3ccccc23)o1 (stereo not drawn) | -28% | -1% | -9% | 0 | 16% | ? | -6 | 9% | ?
O=C(CNc1nc(Cl)nc2nc[nH]c12)NCCc1c[nH]c2ccc(Cl)cc12 | · | · | · | 7 | · | · | · | · | ·
Cc1ccc(-c2cc3c(n2-c2ccc(C(=O)O)cc2)CCCC3=O)cc1 | 8% | 1% | 15% | 4 | -5% | ? | -1 | -3% | 35µM*
C[C@H](CO)N1C[C@H](C)[C@@H](CN(C)Cc2ccc(Cl)c(Cl)c2)Oc2c(NC(=O)C3CC3)cccc2C1=O | 8% | 1% | -2% | 1 | · | ? | -4 | -9% | 25µM*
Cc1cc(SC(C)C(=O)Nc2sccc2C(N)=O)nc2ccccc12 (stereo not drawn) | · | · | · | -7 | · | · | · | · | ·
CCCNC(=O)Nc1ccc(-c2noc(-c3ccco3)n2)cc1 | · | · | · | -10 | · | · | · | · | ·
Cc1ccc(C(NC(=O)C(C)C)c2cc([N+](=O)[O-])c3cccnc3c2O)cc1 (stereo not drawn) | -19% | 1% | -5% | 17 | 3% | ? | 7 | ? | 28µM*
O=C1NC[C@H](Cc2ccccc2)N(C[C@H]2CCCN2C[C@H](Cc2ccccc2)N2C[C@H](Cc3ccccc3)N(CCc3ccccc3)C(=O)C2=O)C1=O | -37% | 1% | -2% | 0 | · | ? | 0 | 1% | 28µM*
SMILES | RGS4 inh | ClpP mod | S-ASM inh | LDHA block | Mito fusion act | IDH1 R132H inh | IDH1 autofl | WT IDH1 inh | mIDH1 confirm
O=C(O)/C=C\C(=O)Nc1ccccc1C(=O)NCc1ccccc1 | 13% | 4µM* | 2% | 2 | 0% | 14% | · | · | ·
O=C(NC1CCN(Cc2ccccc2)CC1)C1CCN(S(=O)(=O)c2ccc(F)c(F)c2)CC1 | · | · | · | -7 | · | · | · | · | ·
COc1ccc(C2c3c(-c4ccccc4O)n[nH]c3C(=O)N2Cc2ccco2)cc1 (stereo not drawn) | -24% | 0% | -20% | 0 | 9% | ? | -3 | 4% | 32µM*
O=C(CCc1cccnc1)NCc1cccc(C(F)(F)F)c1 | · | · | · | 1 | · | · | · | · | ·
CCC(C)(C)NC(=O)C(c1ccc(C)o1)N(Cc1cccs1)C(=O)Cn1nnc2ccccc21 (stereo not drawn) | -13% | -2% | -1% | -6 | 19% | ? | -4 | -5% | 22µM*
CC(=O)c1cccc(N(C(=O)c2ccco2)C(C(=O)NC2CCCC2)c2ccccc2F)c1 (stereo not drawn) | -2% | · | -3% | -3 | 2% | 23µM* | -1 | 4% | 11µM*
COc1cc2cc(-c3ccc(O)cc3O)nc(C)c2cc1OC | -7% | · | -11% | -1 | 9% | ? | -10 | 3% | 28µM*
Cc1ccc(C(C(=O)NC2CCCC2)N(Cc2ccc(F)cc2)C(=O)c2snc(C(N)=O)c2N)o1 (stereo not drawn) | 17% | · | 213% | -1 | -8% | ? | -12 | 11% | ?
